Experimental data as given in PubChem BioAssay AID456 (Sanford-Burnham Center for Chemical Genomics, 2006).
In all, about 10,000 compounds went through this assay and about 25 (0.2%) were called active. The sample holds actives, similar compounds and a random draw of the others, so the mix is not that of the screen.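 The calls were made as follows: active = top tenth filtered wells with inhibition above zero that passed visual or statistical confirmation; inactive = the rest, including hits rejected on review.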 Potency and affinity values are given separately.

Experiment: inhibitors of TNFa-induced VCAM-1 surface display, imaging, high-content imaging, pooled HUVEC, TNFa stimulus (AID 456);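 as to inhibition: VCAM-1 immunofluorescence minus red nonspecific channel after plate median normalization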
Settings: HUVEC TNFa-induced VCAM-1 surface expression, immunofluorescence imaging;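 compounds screened at 5 µM final in the well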

inhibition, inactive:
Cn1c(=O)c2c(nc(SCCCC#N)n2Cc2ccccc2F)n(C)c1=O
O=C(CSc1nc2ccsc2c(=O)n1NC(=O)c1ccccc1)Nc1nccs1
CN(c1ccccc1)C(c1ccc(F)cc1)c1nnnn1CC1CCCO1 (stereo unspecified)
Cc1ccc(-c2ccc(=O)n(CC(=O)NCCCN3CCCCC3C)n2)cc1 (stereo unspecified)
COc1cc2c(cc1OC)C(c1cccnc1)CC(=O)N2 (stereo unspecified)
Cc1csc(NC(=O)CCCSc2nc3ccccc3s2)n1
COCCn1c(COc2ccc(Cl)cc2)nnc1SCC(N)=O
Cc1nnc(NC(=O)c2ccccc2F)s1
Cc1cc(NS(=O)(=O)c2ccc(NC(=O)C(C)N3C(=O)c4ccccc4C3=O)cc2)nc(C)n1 (stereo unspecified)
O=C(NCCN1CCOCC1)C1CC(=O)N(c2ccc(F)c(Cl)c2)C1 (stereo unspecified)
Cc1ccccc1-c1nc(CN2CCC(C(=O)N3CCC(C(N)=O)CC3)CC2)c(C)o1
O=C(Nc1ccc(N2CCOCC2)c(Cl)c1)c1ccc(Br)o1
O=C(c1cnn2c1NC(c1ccco1)CC2C(F)(F)F)N1CCN(c2cccc(Cl)c2)CC1 (stereo unspecified)
COc1ccccc1N1CCN(C(=O)C(Cc2ccccc2)NC(=O)C2CCCCC2)CC1 (stereo unspecified)
Cc1cc2ncn(C(=O)c3c(-c4ccccc4)noc3C)c2cc1C
COc1ccc2cc(C(c3nnnn3C(C)(C)C)N3CCc4ccccc4C3)c(=O)[nH]c2c1 (stereo unspecified)
CSc1ncc(Cl)c(C(=O)Nc2ccc(S(=O)(=O)N3CCOCC3)cc2)n1
c1cc(C(c2nnnn2C2CCCC2)N2CCOCC2)ccn1 (stereo unspecified)
C[C@]12CC[C@H]3[C@@H](CCC4=CC(=O)CC[C@@]43C)[C@@H]1CC[C@@H]2C(=O)CO 72.2%
CC(=O)[C@H]1CC[C@H]2[C@@H]3CCC4=CC(=O)CC[C@]4(C)[C@H]3CC[C@]12C 87.1%
COC(=O)c1ccccc1NC(=O)CSc1nc2c(c(=O)n(C)c(=O)n2C)n1C
CCCCC(=NCCO)C1=C(O)C(C(=O)OC)C(C)(C)CC1=O (stereo unspecified)
CCOc1ccc(-c2cc(C(=O)N3CCN(c4ccccn4)CC3)c3ccccc3n2)cc1
COC(=O)CCN(C(=O)c1ccc2c(c1)OCO2)c1ccccn1
COc1ccc(NC(=O)CN(c2cc(C)cc(C)c2)S(=O)(=O)c2c(C)noc2C)cc1OC
Cc1ccc2oc(=O)c3cnn(CC(=O)N4CCCCC4C)c3c2c1 (stereo unspecified)
O=C(NCCN1CCOCC1)c1csc2c1CCCC2
Cc1nc2sccn2c(=O)c1CCN1CCC(=C(c2ccc(F)cc2)c2ccc(F)cc2)CC1 87.2%
Cc1n[nH]c(C)c1S(=O)(=O)N1CCCCCC1
c1ccc(OCCCn2nnc(-c3cccnc3)n2)cc1
COc1ccc(S(=O)(=O)NCC(=O)N(CC(=O)NCC2CCCO2)c2ccccc2C)cc1 (stereo unspecified)
Cn1c(=O)cc(OCCCC(=O)N2CCCCC2)c2ccccc21 102%
CCCCN(CCCC)CCn1cnc2c([nH]c3ccc(OC)cc32)c1=O
Cc1cccn2c(=O)c3cc(C#N)c(=NC(=O)c4ccncc4)n(Cc4ccco4)c3nc12
Cc1ccc(Cc2c(C)nc3c(C(=O)O)cnn3c2C)cc1
Cc1ccc(-c2[nH]nc3c2C(c2ccc(OC(=O)N4CCOCC4)cc2)C(C#N)=C(N)O3)cc1 (stereo unspecified)
CC1=C(C(=O)OC2CCCCC2)C(c2ccc(C)o2)C2=C(CC(C)(C)CC2=O)N1 (stereo unspecified)
COc1cc2c(C)nc(C)c(C#N)c2cc1OC
CNC(=O)CSc1nnc(-c2cc(C)cc(C)c2)o1
CCOc1ccc2cc(C#N)c(SCC(=O)N3CCCC3)nc2c1
COC(=O)c1cc(Oc2ccc(C(=O)OC)cc2N)cc(C(=O)OC)c1
COc1ccc(OC)c(NC(=O)CS(=O)(=O)c2ccccc2)c1
O=C(CC(SCCO)c1ccc2c(c1)OCO2)c1ccco1 (stereo unspecified)
O=c1[nH]c(NCc2ccccc2)nc2c1CCCC2
Cc1cc(NC(=O)CSc2nnc(COc3cccc(C)c3C)n2Cc2ccco2)no1
Cc1cn2c(-c3ccncc3)nnc2s1
O=C(CSc1nnc(-c2ccccc2)o1)N1CCN(c2ccccc2)CC1
CCOC(=O)c1ccccc1NC1c2ccccc2C(=O)N1C1CCN(C(=O)OCC)CC1 (stereo unspecified)
CCOC(=O)CSc1nc2ccccc2c(=O)n1CCN1CCOCC1
COc1ccc(N2CCN(Cc3nc(-c4ccc(Cl)cc4Cl)no3)CC2)cc1
CS(=O)(=O)N1CCN(c2ccccc2NC(=O)c2cccs2)CC1
O=C(CSc1nnnn1Cc1ccccc1)Nc1ccc2c(c1)OCO2
O=S1(=O)C=C(Sc2nnc(-c3ccccc3)o2)c2ccccc21
COc1ccccc1N1CCN(C(=O)c2cc(C3CC3)on2)CC1
CCOC(=O)N1CCC(N2C(=O)c3ccccc3C2Nc2ccccc2C)CC1 (stereo unspecified)
Nc1nc(CN2CCOCC2)cs1
COC(=O)c1c(N)sc(C(=O)N2CCOCC2)c1C
O=C(NCCN1CCOCC1)c1ccc2c(c1)N(Cc1ccccc1)C(=O)CS2
CC1CC(C)CN(Cc2nc3c(c(=O)n(C)c(=O)n3C)n2Cc2ccccc2Cl)C1 (stereo unspecified)
COc1ccc(N2C(=O)CCC(C(=O)N3CCCCC3)C2c2ccc(OC)c(OC)c2)cc1 (stereo unspecified)
O=C(/C=C1\NC2(CCCC2)Cc2ccccc21)N1CCOCC1
Cc1ccc(NC(=O)CCC(=O)O)cc1F
CCOC(=O)c1cccc(NC(=O)CSc2nnc(-c3ccoc3C)n2CCOC)c1
CN(c1cccc(NC(=O)COc2ccccc2)c1)S(C)(=O)=O
O=C(Nc1ccc(N2CCOCC2)c(F)c1)c1ccncc1
c1cc2c(cc1Nc1nc(-c3ccc4c(c3)OCO4)cs1)OCCO2
CC(=O)Nc1ccc(Cc2ccncc2)cc1
CCOC(=O)c1sc(Nc2nc3c(OC)cccc3s2)nc1C
COC(=O)C1=C(C)n2nnnc2NC1c1ccc(Cl)cc1 (stereo unspecified)
O=C1c2oc3ccccc3c(=O)c2C(c2ccccn2)N1Cc1ccccc1 (stereo unspecified)
COc1ccc(OCC(=O)N2CCN(C(=O)COc3ccc(Br)cc3)CC2)cc1
O=C(c1csc2ccccc12)N1CCCCCC1
COC(=O)c1cc(=O)n(Cc2ccc3c(c2)OCO3)c(=Nc2ccccc2)s1 96.4%
CCOc1ccc(-n2cc(C(=O)Nc3cccc(C)n3)c3cc(OC)c(OC)cc3c2=O)cc1
Cc1ccccc1-c1nc2ccccc2c(=O)n1C1CCS(=O)(=O)C1 (stereo unspecified)
Cc1cc(-c2ccccc2)c(C#N)c(N)n1
CCOC(=O)Cc1nnc(NC(=O)c2ccccc2OCC)s1
Cc1cccc(-c2nnc(SCC#N)n2-c2cccc(Cl)c2)c1
CCOC(=O)c1c(NC(=O)CSc2nnc(-c3cccnc3)o2)sc(C)c1C
CCCN1CCN(CCCNC(=O)Cn2nc(-c3ccc(Cl)cc3)ccc2=O)CC1
COc1ccc(S(=O)(=O)Cc2ccc(C(=O)N3CCN(Cc4ccccc4)CC3)o2)cc1
Cn1c(-c2ccc(F)cc2)cnc1SCC(=O)Nc1ccccc1N1CCOCC1
CCOC(=O)c1cc2c(=O)n3ccccc3nc2n(CC(C)C)c1=NC(=O)c1ccco1
CCOC(=O)Cn1nc(-c2ccc(Cl)cc2)cc1N
Cc1cc(Br)c(S(=O)(=O)n2nnc3ccccc32)cc1C
CNCCCN1c2ccccc2CCc2ccccc21
CCOc1ccc(N(CC(=O)Nc2ccc(C)c(C)c2)S(=O)(=O)c2c(C)noc2C)cc1
O=S(=O)(NCCCCCNS(=O)(=O)c1ccccc1)c1ccccc1
COc1ccc2ccccc2c1CN1CCN(C)CC1
CN(C)S(=O)(=O)c1ccc(C(=O)Nc2ccccc2C(=O)O)cc1
COC(=O)c1cn(C(=O)c2ccc(Br)o2)c2ccccc12
COc1ccc2cc3cc(C(=O)NCC4CCCO4)oc3nc2c1 (stereo unspecified)
COc1ccccc1C(=O)Nc1ccc(S(=O)(=O)N2CCCC2)cc1
Cn1c(=O)c2c(nc(SCCCO)n2Cc2ccccc2Cl)n(C)c1=O
O=C(COC(=O)c1ccc(S(=O)(=O)Nc2ccccc2)cc1)NCCN1C(=O)CSC1=O
COc1ccccc1N1CCN(C(=O)CSc2nc3ncnc(N)c3[nH]2)CC1

inhibition, active:
CC(=O)OCC(=O)[C@H]1CC[C@H]2[C@@H]3CCC4=CC(=O)CC[C@]4(C)[C@H]3CC[C@]12C 78.2%
CCC(=O)O[C@]1(C(=O)CCl)[C@@H](C)C[C@H]2[C@@H]3CCC4=CC(=O)C=C[C@]4(C)[C@@]3(F)[C@@H](O)C[C@@]21C 78.5%
CCOc1ccc2cc(C#N)c(SCC(=O)N3CCC(C)CC3)nc2c1 69.1%
CC(C)n1c(=NC(=O)c2ccco2)c(C#N)cc2c(=O)n3ccccc3cc21 78.9%
COc1ccc(C)cc1-n1c(N)c(C#N)c(C#N)c1-c1ccc(OC)c(OC)c1OC 77%
